Results filed as inconclusive are left out. Activity calls are given as the source filed them. Calls follow the shape of the dose curve; as a rule, active = well fitted inhibition curve with a large enough effect; inconclusive = small, poorly fitted or top-dose-only effect; inactive = flat fitted curve, though single readings scatter.
The molecules below were run on NIH3T3 (assay: qHTS assay to identify novel small-molecules to repurpose for Merkel cell carcinoma treatment (AID 1296009; also: nearly all actives have a fitted effect of over 60% in size)). Conditions: MCC and control cell lines, CellTiter-Glo viability, 72 h; at 44.8 µM (top of the series) unless noted.
Source text: MCC is a rare and aggressive neuroendocrine skin cancer with limited treatment options. Approximately 80% of MCCs have the Merkel cell polyomavirus (MCPyV) DNA integrated into the host genome (virus-positive: VP-MCC) and viral oncogenes drive oncogenesis. The remaining MCCs are virus-negative (VN-MCC) and are caused by UV mutagenesis. To identify novel treatments for VP-MCC and/or VN-MCC we screened three VP-MCC cell lines (WAGA, MKL-1, MKL-2), three VN-MCC cell lines (MCC-13, MCC-26, UISO), and four immortalized, non-transformed control cell lines (HaCaT, HEK293T, CRL7250, NIH-3T3) against ~2,400 compounds in the NCGC Pharmaceutical Collection (NPC) and ~1,900 compounds in the Mechanism Interrogation PlatE (MiPE). Using cell viability as a readout (CellTiter-Glo assay) we found both overlapping and distinct drugs that can be repurposed for the treatment of VP-MCC and VN-MCC.
A high-throughput screen was conducted in 1536-well white flat bottom plates (Corning) on a Kalypsys robotic system. Cell lines WAGA, MKL-1, MKL-2, MCC-13, MCC-26, UISO, HaCaT, HEK293T, CRL7250, and NIH-3T3 were screened against 2 small molecule annotated drug libraries NPC and MIPE in dose response (8 and 11 pt. respectively) measuring cell viability after 72 hours of incubation. […] A 1,536 pintool (Kalypsys) was used to transfer 23 nL of compound in DMSO to the 1,536-well assay plates. After 72 hr incubation at 37 degree celsius, 2.5 uL of CellTiter-Glo (Promega) was dispensed into each well using a BiorapTR. Plates were incubated at room temperature for 10 min, transferred to a ViewLux (PerkinElmer) and the luminescence was recorded using an exposure time of 2 seconds. Relative luminescence units (RLUs) were normalized to in-plate controls (no cells as a positive (cytotoxicity) control, DMSO as negative control) and the normalized data was processed using NCATS in-house software.

With `COC(=O)C1(O)C(OC(C)=O)CCC2C3(CC(c4ccoc4)OC3=O)C(C)=CCC21C(=O)OC` (stereo not given) as the molecule, how does the outcome read?
The outcome was “inactive [at 17.4 µM]”.

`C/C(=C\C(=O)C(C)C1CCC2C3=C(CCC21C)C1(C)CCC(=O)C(C)(C)C1(O)CC3)C(C)(C)O` (stereo not given) was tested. Which outcome did it give?
Its outcome is “inactive [at 17.4 µM]”.

How did the outcome turn out when `CC(=O)OC(C)(C)/C=C/C(=O)[C@](C)(O)C1[C@H](O)C[C@@]2(C)[C@@H]3CC=C4[C@@H](C[C@H](O[C@@H]5O[C@H](CO)[C@@H](O)[C@H](O)[C@H]5O)C(=O)C4(C)C)[C@]3(C)C(=O)C[C@]12C` (stereo not given in full) was run?
Its outcome is “inactive [at 17.4 µM]”.

How did the outcome turn out when `C/C=C/C(=O)OC1/C=C/C(O)C(OC(C)=O)CCC(=O)OC1C` (stereo not given) was run?
The outcome was “inactive”.

Which outcome does the source give for `CC1=C[C@@H]2[C@H]3[C@@H]4O[C@@](C)(CC[C@H]4O)[C@H]3CC(=O)[C@]23C(=O)N[C@@H](CC(C)C)[C@@H]3[C@@H]1C` here?
Its outcome is “inactive”.

Which outcome does the source give for `CC1=C(CO)C2(C)CCCC(C)(C)C2C(O)C1O` (stereo not given) here?
The outcome was “inactive”.

`Cc1ccccc1N1CCN(S(=O)(=O)C[C@]23CC[C@H](C[C@@H]2NC(=O)[C@@H](N)CCS(C)(=O)=O)C3(C)C)CC1` was tested. Which outcome did it give?
The outcome was “inactive”.

With `CC12CC(O)C(O)C=C1c1cc(O)cc(O)c1C(=O)O2` (stereo not given) as the molecule, how does the outcome read?
Its outcome is “inactive”.

Which outcome does the source give for `CC12CC(c3ccoc3)OC(=O)C1CCC1(C)C2CCC(O)C1(C)O` (stereo not given) here?
The outcome was “inactive”.

With `C=CC(C)(O)CC/C=C(\C)C1CC=C(C)C(=O)O1` (stereo not given) as the molecule, how does the outcome read?
Its outcome is “inactive”.

With `Nc1nc2c(nc(Sc3ccc(Cl)cc3)n2[C@@H]2O[C@@H]3COP(=O)(O)O[C@H]3[C@H]2O)c(=O)[nH]1` as the molecule, how does the outcome read?
The outcome was “inactive”.

Which outcome does the source give for `COC(=O)C1=CO[C@@H](O[C@@H]2O[C@H](CO)[C@@H](O)[C@H](O)[C@H]2O)[C@@H]2C(C)CC(=O)[C@]12O` (stereo not given in full) here?
Its outcome is “inactive [at 17.4 µM]”.

Which outcome does the source give for `Nc1ncnc2c1c(COc1cccc(Cl)c1)nn2C1CCOCC1` here?
Its outcome is “inactive”.

For `C=C1C(O)C(OC(=O)c2ccccc2)C2C(C)(C(=O)O)CCCC2(C)C1CC/C(C)=C\CO` (stereo not given), which outcome is on record?
Its outcome is “inactive [at 17.4 µM]”.

`CNc1nc(C)nc(N[C@H]2CCC[C@@H](C(=O)NCc3ccc(C#N)cc3C(F)(F)F)C2)n1` was tested. Which outcome did it give?
The outcome was “inactive”.

With `CC(=O)OC12CC(C)C(O)C1/C=C(/COC1OC(CO)C(O)C(O)C1O)CCC1C(/C=C(\C)C2=O)C1(C)C` (stereo not given) as the molecule, how does the outcome read?
The outcome was “inactive [at 17.4 µM]”.

Which outcome does the source give for `C=C1C(=O)OC[C@H]2C(C(=O)O)=CC3CC(C)(C)C[C@@]132` (stereo not given in full) here?
Its outcome is “inactive”.

`CC1CC=C2C1CC1(O)C(=O)CC2(C)C1(C)CO` (stereo not given) was tested. Which outcome did it give?
The outcome was “inactive”.

How did the outcome turn out when `CC1CC(=O)C2C(O)(C1)CC(O)C13OC1c1c(O)cccc1C(=O)C23O` (stereo not given) was run?
The outcome was “inactive”.

With `O=C(/C=C/N1C[C@@H]2C[C@@H]1CN2c1ccccn1)c1ccccc1O` as the molecule, how does the outcome read?
Its outcome is “inactive”.

Which outcome does the source give for `CC(=O)c1ccc(O[C@@H]2O[C@H](CO[C@@H]3OC[C@@H](O)[C@H](O)[C@H]3O)[C@@H](O)[C@H](O)[C@H]2O)cc1` here?
Its outcome is “inactive [at 17.4 µM]”.

Which outcome does the source give for `CC1=CC[C@@]2(C)CC[C@@](O)(C(C)C)[C@@H]2[C@@H](O)C1` here?
Its outcome is “inactive”.

`CC1=C2C3OC(=O)C(C)C3(O)CCC2(C)CCC1` (stereo not given) was tested. Which outcome did it give?
The outcome was “inactive”.

With `CC(C)=CCC/C(C)=C/CO[C@@H]1O[C@H](CO[C@@H]2O[C@@H](CO)[C@H](O)[C@H]2O)[C@@H](O)[C@H](O)[C@H]1O` as the molecule, how does the outcome read?
Its outcome is “inactive [at 17.4 µM]”.

Which outcome does the source give for `C/C=C(/C)C(=O)OC1CC(C)(C)CC2C3=CCC4C5(C)CCC(OC6OC(C)C(OC7OC(C(=O)O)C(O)C(OC8OC(CO)C(O)C(O)C8OC8OC(CO)C(O)C(O)C8O)C7O)C(O)C6O)C(C)(C)C5CCC4(C)C3(C)C(OC(=O)/C=C/C=C/C=C/CCC)C(OC(C)=O)C12CO` (stereo not given) here?
The outcome was “inactive [at 9.27 µM]”.

Which outcome does the source give for `C[C@@H]1O[C@@H](OC(=O)Cc2ccccc2)[C@H](O)[C@H](O)[C@H]1O` here?
The outcome was “inactive”.

How did the outcome turn out when `CCOC(=O)C(CCc1ccccc1)NC(C)C(=O)N1Cc2ccccc2CC1C(=O)O` (stereo not given) was run?
The outcome was “inactive”.

`Cc1ccccc1-c1cc(N2CCN(C)CC2)ncc1N(C)C(=O)C(C)(C)c1cc(C(F)(F)F)cc(C(F)(F)F)c1` was tested. Which outcome did it give?
The outcome was “inactive”.

With `Cc1ccc(-n2nc(C(C)(C)C)cc2NC(=O)Nc2cc(COc3cccnc3)[nH]n2)cc1` as the molecule, how does the outcome read?
Its outcome is “inactive”.

For `CCCC/C=C\CCCCCc1cc(=O)c2ccccc2n1C`, which outcome is on record?
Its outcome is “inactive”.

How did the outcome turn out when `C[C@@H]1O[C@@H](O[C@H]2[C@@H]3C=CO[C@@H](O[C@@H]4O[C@H](CO)[C@@H](O)[C@H](O)[C@H]4O)[C@@H]3[C@@]3(CO)O[C@@H]23)[C@H](O)[C@H](OC(=O)/C=C/c2ccc(O)c(O)c2)[C@H]1O` was run?
The outcome was “inactive [at 17.4 µM]”.

With `CC(C(=O)Nc1cc(C#N)ccc1CCCC(=O)O)c1ccc(F)c2ccccc12` (stereo not given) as the molecule, how does the outcome read?
Its outcome is “inactive”.

Which outcome does the source give for `C=C1C2(C)CC3C4(C)C=CC(=O)OC(C)(C)C4CCC3(C)C1(C(=O)OC)C(=O)C(C)(O)C2=O` (stereo not given) here?
The outcome was “inactive [at 17.4 µM]”.

How did the outcome turn out when `O=C(OC[C@H]1O[C@@H](Oc2ccccc2COC(=O)C2(O)C=CCCC2O)[C@H](O)[C@@H](O)[C@@H]1O)c1ccccc1` (stereo not given in full) was run?
Its outcome is “inactive [at 17.4 µM]”.

How did the outcome turn out when `Oc1ccc(CC2NCCc3cc(O)c(O)cc32)cc1` (stereo not given) was run?
The outcome was “inactive”.

For `O=C(/C=C/c1ccc(O)c(O)c1)O[C@H]1[C@H](OC2CCCCC2O)O[C@H](CO)[C@@H](O)[C@@H]1O` (stereo not given in full), which outcome is on record?
Its outcome is “inactive [at 17.4 µM]”.

With `COc1ccc(CCc2nc3cc(-c4c(C)noc4C)ccc3n2C[C@H](C)N2CCOCC2)cc1Cl` as the molecule, how does the outcome read?
Its outcome is “inactive”.

With `CC[C@H](C)[C@H](NC(=O)[C@H](Cc1ccc(O)cc1)NC(=O)[C@@H](N)C(C)C)C(=O)N[C@@H](Cc1cnc[nH]1)C(=O)N1CCC[C@H]1C(=O)N[C@@H](Cc1ccccc1)C(=O)O` as the molecule, how does the outcome read?
The outcome was “inactive [at 4.96 µM]”.

How did the outcome turn out when `C[C@]12CCC[C@](C)(C(=O)O)C1CCC13CC(CO)C(CCC12)C3` (stereo not given in full) was run?
The outcome was “inactive”.

Which outcome does the source give for `NC(=O)[C@H](Cc1ccccc1)NC(=O)[C@H](CCCN=C(N)N)NC(=O)C12CC3CC(CC(C3)C1)C2` here?
The outcome was “inactive [at 9.27 µM]”.

From PubChem BioAssay (NCATS)
